The source made the active and inactive calls.
Columns and labels:
[1] = binders of probe aFSTL3 on microarray, primary screen, stem cell growth factor project, biochemical, small-molecule microarray, fluorescence 635/667 (AID 1064); details: higher = more signal;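 also: measures binding of the biotinylated anti-FSTL3 antibody to printed compounds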
[2] = binders from COS7 lysate, DM2A8 probe, primary screen, torsin A project, cell lysate, small-molecule microarray, fluorescence 635/667 (AID 1065); details: higher = more signal, COS7 lysate expressing mutant human TOR1A
[3] = binders of probe aFGF2 on microarray, primary screen, stem cell growth factor project, biochemical, small-molecule microarray, fluorescence 635/667 (AID 1067); details: higher = more signal;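 also: measures binding of biotinylated aFGF2 protein to printed compounds on slides; z-score merges feature fluorescence and signal-to-noise across triplicate slides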
[4] = binders of probe aFGF10 on microarray, primary screen, stem cell growth factor project, biochemical, small-molecule microarray, fluorescence 635/667 (AID 1071); details: higher = more signal;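 also: score merges 667 nm spot intensity and signal to noise from triplicate slides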
[5] = molecular target: Neurogenic locus notch homolog protein 2 (Homo sapiens) (UniProt Q04721); experiment: Notch2 binders on small-molecule microarrays, primary screen, biochemical, small-molecule microarray, 635 nm fluorescence, stem cell growth factors (AID 1073); details: Notch2 binding, higher = more signal
[6] = molecular target: Pro-neuregulin-1, membrane-bound isoform (Homo sapiens) (UniProt Q02297); experiment: NRG1 binders on small-molecule microarrays, primary screen, psychiatric disease protein project, biochemical, small-molecule microarray, fluorescence 635/667 (AID 1075); details: NRG1 binding, 635 nm fluorescence, higher = more signal;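 also: score combines 667 nm spot fluorescence with signal to noise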
[7] = test system: Neuregulin-1 EGF-like domain; experiment: binders of neuregulin-1 EGF-like domain, primary screen, biochemical, small-molecule microarray, 635 nm fluorescence (AID 1081); details: small-molecule microarray binding, higher = more signal;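 also: binding of the protein to compounds printed on small-molecule microarray slides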
[8] = FRG1 promoter luciferase signal modulators, primary screen, FRG1 inhibition for FSHD, cell-based, C2C12 myotubes, firefly/Renilla luciferase, luminescence (AID 1084); details: higher = more signal, called active from +8 up or from −8 down
[9] = binders of probe aFST on microarray, primary screen, stem cell growth factor project, biochemical, small-molecule microarray, fluorescence 635/667 (AID 1086); details: higher = more signal;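 also: score merges 667 nm fluorescence with signal-to-noise of each printed compound spot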
[10] = binders of probe aHhip on microarray, primary screen, stem cell growth factor project, biochemical, small-molecule microarray, fluorescence 635/667 (AID 1087); details: higher = more signal;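 also: score merges spot fluorescence at 667nm with spot signal to noise ratio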
[11] = test system: PRMT1 (protein arginine N-methyltransferase 1); experiment: PRMT1 binders on small-molecule microarrays, primary screen, biochemical, small-molecule microarray, 635 nm fluorescence (AID 1088); details: small-molecule microarray binding, higher = more signal;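 also: binding of Prmt1 protein to compounds spotted on small-molecule microarray slides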
[12] = yeast growth modulation, basal conditions, primary screen, YJM789 clinical isolate, OD600, 24 h (AID 1089);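 also: growth of clinical yeast isolate S. cerevisiae YJM 789 seeded 1000 cells per well; test concentration not given here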; details: S. cerevisiae YJM789 growth, higher = more signal, called active from +8 up or from −8 down
[13] = fission yeast growth modulation, primary screen, strain 972, OD600, 24 h, no modulator (AID 1090);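 also: basal condition with compound alone and no growth modifier present; test concentration not given here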; details: S. pombe 972 growth, higher = more signal, called active from +8 up or from −8 down
[14] = S. cerevisiae growth modulation with rapamycin, primary screen, strain BY4716, OD600, 96 h (AID 1091); details: higher = more signal, called active from +8 up or from −8 down; also: test concentration not given here
[15] = molecular target: Torsin-1A-interacting protein 2 (Homo sapiens) (UniProt Q8NFQ8); experiment: LULL1 binders on small-molecule microarray, primary screen, cell lysate, human LULL1 lysate, 635/667 nm fluorescence (AID 1092); details: hLULL1 lysate binding, 635 nm fluorescence, higher = more signal;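 also: probe is lysate of COS7 cells overexpressing human LULL1; score merges per-feature 667 nm fluorescence with signal-to-noise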
[16] = E. coli growth modulation, two-sided OD650, primary screen, E. coli filamentation project, strain DRC41, 24 h (AID 1093); details: OD650, 24 h, higher = more signal, called active from +8 up or from −8 down;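 also: MC1000 strain lacking acrAB efflux and sulA so SOS filamentation is blocked; test concentration not given here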
[17] = small-molecule microarray binders of probe aLefty2, primary screen, biochemical, biotinylated probe, 635/667 nm fluorescence (AID 1094); details: higher = more signal;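 also: score merges spot fluorescence near 667 nm with spot signal-to-noise ratio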
[18] = test system: Noggin (protein binding on small-molecule microarray); experiment: Noggin binders on small-molecule microarray, primary screen, biochemical, 635/667 nm fluorescence (AID 1095); details: 635 nm fluorescence, higher = more signal;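 also: score merges 667 nm feature fluorescence with signal to noise over triplicate slides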
[19] = molecular target: Neurogenic locus notch homolog protein 3 (Homo sapiens) (UniProt Q9UM47); experiment: NOTCH3 binders on small-molecule microarray, primary screen, biochemical, 635/667 nm fluorescence (AID 1096); details: NOTCH3 binding, 635 nm fluorescence, higher = more signal
[20] = small-molecule microarray binders of probe aEGFR, primary screen, biochemical, biotinylated probe, 635/667 nm fluorescence (AID 1097); details: higher = more signal;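 also: probe is a biotinylated anti-EGFR antibody binding compounds printed on slides; score combines fluorescence near 667 nm and signal to noise of each spot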

Chain of Neurogenic locus notch homolog protein 3 (Homo sapiens) (Q9UM47 whole entry, looked up): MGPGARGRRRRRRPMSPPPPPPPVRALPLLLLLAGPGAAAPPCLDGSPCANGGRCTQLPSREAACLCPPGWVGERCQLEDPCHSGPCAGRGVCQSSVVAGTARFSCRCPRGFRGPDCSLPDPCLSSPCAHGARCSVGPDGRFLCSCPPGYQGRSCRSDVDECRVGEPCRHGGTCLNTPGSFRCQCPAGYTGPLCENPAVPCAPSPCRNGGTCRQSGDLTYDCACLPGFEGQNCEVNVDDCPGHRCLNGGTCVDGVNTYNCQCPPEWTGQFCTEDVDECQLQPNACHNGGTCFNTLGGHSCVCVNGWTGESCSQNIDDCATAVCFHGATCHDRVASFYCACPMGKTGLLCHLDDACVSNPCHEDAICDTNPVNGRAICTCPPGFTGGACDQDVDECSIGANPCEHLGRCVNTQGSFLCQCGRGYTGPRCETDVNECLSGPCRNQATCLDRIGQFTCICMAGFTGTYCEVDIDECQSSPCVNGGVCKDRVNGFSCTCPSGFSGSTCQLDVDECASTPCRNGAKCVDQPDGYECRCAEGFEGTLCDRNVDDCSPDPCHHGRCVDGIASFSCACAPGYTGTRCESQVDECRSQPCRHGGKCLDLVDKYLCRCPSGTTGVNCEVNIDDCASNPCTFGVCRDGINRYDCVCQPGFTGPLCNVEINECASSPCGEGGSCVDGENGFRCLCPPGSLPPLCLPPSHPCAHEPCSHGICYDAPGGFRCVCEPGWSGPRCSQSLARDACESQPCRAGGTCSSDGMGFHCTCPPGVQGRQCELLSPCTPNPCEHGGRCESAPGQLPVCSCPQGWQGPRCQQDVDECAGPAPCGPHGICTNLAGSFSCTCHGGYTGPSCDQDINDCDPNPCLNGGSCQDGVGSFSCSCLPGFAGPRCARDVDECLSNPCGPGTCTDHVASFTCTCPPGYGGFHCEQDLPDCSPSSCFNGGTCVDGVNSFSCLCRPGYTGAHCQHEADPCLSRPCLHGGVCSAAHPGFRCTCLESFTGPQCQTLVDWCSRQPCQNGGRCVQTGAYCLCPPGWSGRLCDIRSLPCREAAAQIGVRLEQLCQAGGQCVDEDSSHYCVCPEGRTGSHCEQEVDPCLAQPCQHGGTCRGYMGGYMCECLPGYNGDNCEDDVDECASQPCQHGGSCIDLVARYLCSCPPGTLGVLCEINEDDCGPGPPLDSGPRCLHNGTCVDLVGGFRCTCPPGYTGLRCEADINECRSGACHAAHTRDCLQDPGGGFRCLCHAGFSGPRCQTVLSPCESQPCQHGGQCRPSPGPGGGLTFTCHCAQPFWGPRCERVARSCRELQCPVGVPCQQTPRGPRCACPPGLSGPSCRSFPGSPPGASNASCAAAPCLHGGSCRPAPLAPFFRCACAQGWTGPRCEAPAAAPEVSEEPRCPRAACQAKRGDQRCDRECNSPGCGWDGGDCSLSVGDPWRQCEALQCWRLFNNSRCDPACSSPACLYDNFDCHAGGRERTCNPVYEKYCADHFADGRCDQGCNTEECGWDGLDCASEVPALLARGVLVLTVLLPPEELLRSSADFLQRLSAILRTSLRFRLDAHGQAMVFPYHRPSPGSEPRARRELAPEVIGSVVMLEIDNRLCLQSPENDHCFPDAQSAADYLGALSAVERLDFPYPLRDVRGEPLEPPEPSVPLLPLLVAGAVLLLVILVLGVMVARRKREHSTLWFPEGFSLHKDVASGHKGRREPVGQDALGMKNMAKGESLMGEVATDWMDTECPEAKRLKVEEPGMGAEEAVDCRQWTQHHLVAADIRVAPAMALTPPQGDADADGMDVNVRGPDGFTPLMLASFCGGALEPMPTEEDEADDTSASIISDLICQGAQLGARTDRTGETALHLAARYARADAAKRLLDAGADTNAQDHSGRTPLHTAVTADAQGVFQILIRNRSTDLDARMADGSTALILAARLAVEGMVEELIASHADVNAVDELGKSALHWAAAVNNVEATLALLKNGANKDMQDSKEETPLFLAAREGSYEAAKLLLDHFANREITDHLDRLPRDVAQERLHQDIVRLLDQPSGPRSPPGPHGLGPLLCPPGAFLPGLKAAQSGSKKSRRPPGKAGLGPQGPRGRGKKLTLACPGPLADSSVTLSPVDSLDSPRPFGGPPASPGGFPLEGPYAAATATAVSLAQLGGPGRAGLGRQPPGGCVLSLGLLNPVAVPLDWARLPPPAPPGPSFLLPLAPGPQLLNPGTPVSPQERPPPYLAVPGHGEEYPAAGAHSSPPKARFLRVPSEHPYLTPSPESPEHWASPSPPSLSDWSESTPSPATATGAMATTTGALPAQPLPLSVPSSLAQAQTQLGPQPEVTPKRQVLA
Chain of Torsin-1A-interacting protein 2 (Homo sapiens) (Q8NFQ8 whole entry, looked up): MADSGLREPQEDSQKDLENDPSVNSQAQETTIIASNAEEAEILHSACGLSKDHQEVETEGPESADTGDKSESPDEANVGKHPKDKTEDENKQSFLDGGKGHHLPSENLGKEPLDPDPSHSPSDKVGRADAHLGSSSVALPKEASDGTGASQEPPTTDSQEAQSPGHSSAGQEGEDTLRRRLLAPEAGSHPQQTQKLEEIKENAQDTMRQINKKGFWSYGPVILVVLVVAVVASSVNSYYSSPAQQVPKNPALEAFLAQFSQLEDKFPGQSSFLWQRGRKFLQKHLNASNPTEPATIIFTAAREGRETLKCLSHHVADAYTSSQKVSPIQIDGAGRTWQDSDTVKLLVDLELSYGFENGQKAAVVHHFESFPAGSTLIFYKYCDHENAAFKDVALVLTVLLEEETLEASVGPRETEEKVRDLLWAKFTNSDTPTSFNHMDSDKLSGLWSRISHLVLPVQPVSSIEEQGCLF
Chain of Pro-neuregulin-1, membrane-bound isoform (Homo sapiens) (Q02297 whole entry, looked up, the tested form may be a part, canonical isoform): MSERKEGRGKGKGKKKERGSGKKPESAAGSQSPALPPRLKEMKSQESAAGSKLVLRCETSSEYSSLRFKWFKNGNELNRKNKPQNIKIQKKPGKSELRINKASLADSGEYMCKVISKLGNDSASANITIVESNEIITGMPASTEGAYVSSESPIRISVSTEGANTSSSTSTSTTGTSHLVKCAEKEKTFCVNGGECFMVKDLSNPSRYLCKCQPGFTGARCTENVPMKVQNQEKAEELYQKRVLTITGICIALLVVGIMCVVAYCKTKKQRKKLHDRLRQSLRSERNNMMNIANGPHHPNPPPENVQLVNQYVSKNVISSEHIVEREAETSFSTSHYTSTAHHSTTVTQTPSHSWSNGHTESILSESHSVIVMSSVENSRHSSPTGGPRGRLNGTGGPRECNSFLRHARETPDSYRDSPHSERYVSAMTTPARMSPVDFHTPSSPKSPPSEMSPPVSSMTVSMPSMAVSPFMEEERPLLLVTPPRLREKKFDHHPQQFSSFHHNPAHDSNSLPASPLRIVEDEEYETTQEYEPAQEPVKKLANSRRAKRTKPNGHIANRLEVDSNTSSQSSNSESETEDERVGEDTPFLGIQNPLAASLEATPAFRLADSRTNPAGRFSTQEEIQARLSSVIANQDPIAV

Compound: C=CC[C@H](O)c1ccc(O)c2ccccc12
- composite z-score [1]: -0.112
- composite z-score [2]: 0.821
- composite z-score [3]: -0.0558
- composite z-score [4]: 0.513
- composite z-score [5]: 0.61
- composite z-score [6]: 0.826
- composite z-score [7]: 1.3
- z-score [8]: -0.0666 (inactive)
- composite z-score [9]: 0.193
- composite z-score [10]: 0.0749
- composite z-score [11]: 1.56
- z-score [12]: -7.13 (inactive)
- z-score [13]: -17.9 (active)
- z-score [14]: 8.59 (active)
- composite z-score [15]: 1.71
- z-score [16]: 1.49 (inactive)
- composite z-score [17]: 0.0277
- composite z-score [18]: 1.07
- composite z-score [19]: 1.07
- composite z-score [20]: -0.0151

Compound: CC(C)c1ccc(NN2C(C(O)C3CCCCC3)C=CC3C(=O)N(c4ccccc4)C(=O)C32)cc1 (stereo not given)
- composite z-score [1]: 0.249
- composite z-score [2]: 0.333
- composite z-score [3]: 0.224
- composite z-score [4]: 0.509
- composite z-score [5]: 1.6
- composite z-score [6]: 1.22
- composite z-score [7]: 1
- z-score [8]: -1.09 (inactive)
- composite z-score [9]: 1.62
- composite z-score [10]: 0.142
- composite z-score [11]: 1.02
- z-score [12]: 0.487 (inactive)
- z-score [13]: 0.361 (inactive)
- z-score [14]: -0.287 (inactive)
- composite z-score [15]: 3.07
- z-score [16]: -1.23 (inactive)
- composite z-score [17]: 0.0779
- composite z-score [18]: -0.0338
- composite z-score [19]: 1.03
- composite z-score [20]: 0.168

Compound: COc1ccc(C(=O)Nc2cccc(CN3C(=O)[C@]4(O[C@H](CC(=O)N(CCO)Cc5ccccc5)[C@@H]([Si](C)(C)c5ccc(OC)cc5)[C@@H]4C)c4ccccc43)c2)cc1
- composite z-score [1]: -0.211
- composite z-score [2]: 0.333
- composite z-score [3]: -0.0695
- composite z-score [4]: 0.792
- composite z-score [5]: 0.784
- composite z-score [6]: 0.61
- composite z-score [7]: 0.958
- z-score [8]: -1.07 (inactive)
- composite z-score [9]: -0.16
- composite z-score [10]: 0.2
- composite z-score [11]: 1.05
- z-score [12]: 1.22 (inactive)
- z-score [13]: 0.706 (inactive)
- z-score [14]: 3.65 (inactive)
- composite z-score [15]: 1.69
- z-score [16]: 0.854 (inactive)
- composite z-score [17]: 0.0553
- composite z-score [18]: 0.701
- composite z-score [19]: 0.255
- composite z-score [20]: -0.0251

Compound: C[C@H]1C2[C@H](Cc3ccccc3)NC(=O)[C@]23C(=O)N[C@@H](Cc2ccccc2)C(=O)N2CCC[C@H]2C(=O)NC/C=C/CC/C=C/C3[C@@H]2O[C@]12C (stereo not given in full)
- composite z-score [1]: 0.0522
- composite z-score [2]: 0.483
- composite z-score [3]: -0.129
- composite z-score [4]: 0.75
- composite z-score [5]: 0.237
- composite z-score [6]: 0.0519
- composite z-score [7]: 1.03
- z-score [8]: 1.28 (inactive)
- composite z-score [9]: 0.101
- composite z-score [10]: -0.0618
- composite z-score [11]: 1.05
- z-score [12]: -0.501 (inactive)
- z-score [13]: -0.36 (inactive)
- z-score [14]: -0.441 (inactive)
- composite z-score [15]: 1.7
- z-score [16]: -0.269 (inactive)
- composite z-score [17]: -0.0666
- composite z-score [18]: 0.79
- composite z-score [19]: 0.977
- composite z-score [20]: -0.135

Compound: CC(C)(C)OC(=O)N1[C@@H](C=C(Br)Br)COC1(C)C
- composite z-score [1]: -0.195
- composite z-score [2]: -0.0287
- composite z-score [3]: 0.0014
- composite z-score [4]: 0.348
- composite z-score [5]: 0.519
- composite z-score [6]: -0.0961
- composite z-score [7]: 0.286
- z-score [8]: -1.42 (inactive)
- composite z-score [9]: 0.125
- composite z-score [10]: 0.0302
- composite z-score [11]: 0.656
- z-score [12]: -2.93 (inactive)
- z-score [13]: -6.61 (inactive)
- z-score [14]: -1.27 (inactive)
- composite z-score [15]: 0.546
- z-score [16]: 1.74 (inactive)
- composite z-score [17]: -0.0815
- composite z-score [18]: 0.462
- composite z-score [19]: 0.668
- composite z-score [20]: -0.0954

Compound: COC(=O)[C@@]1(Cc2ccc(F)cc2)[C@H]2c3cc(C(=O)N4CCCC4)n(CCSCCO)c3C[C@H]2CN1C(=O)c1ccccc1
- composite z-score [1]: 0.349
- composite z-score [2]: -0.366
- composite z-score [3]: 0.157
- composite z-score [4]: 0.359
- composite z-score [5]: 1.53
- composite z-score [6]: 1.82
- composite z-score [7]: 1.32
- z-score [8]: -0.0476 (inactive)
- composite z-score [9]: 1.21
- composite z-score [10]: -0.174
- composite z-score [11]: -0.665
- z-score [12]: 0.856 (inactive)
- z-score [13]: 1.25 (inactive)
- z-score [14]: 0.727 (inactive)
- composite z-score [15]: 3.54
- z-score [16]: -0.0319 (inactive)
- composite z-score [17]: 0.314
- composite z-score [18]: -0.906
- composite z-score [19]: 0.225
- composite z-score [20]: 0.0726

Compound: C=C(CCCC)/C(=C/C[C@@H](OC(C)=O)c1ccc(OCCO)cc1)c1cc(C(=O)OC)ccc1OC
- composite z-score [1]: 0.0062
- composite z-score [2]: 0.982
- composite z-score [3]: -0.076
- composite z-score [4]: -0.314
- composite z-score [5]: -0.332
- composite z-score [6]: 1.37
- composite z-score [7]: 1.21
- z-score [8]: 2.07 (inactive)
- composite z-score [9]: 0.0501
- composite z-score [10]: -0.119
- composite z-score [11]: 1.55
- z-score [12]: -0.201 (inactive)
- z-score [13]: -0.52 (inactive)
- z-score [14]: -0.645 (inactive)
- composite z-score [15]: 2.27
- z-score [16]: 0.0811 (inactive)
- composite z-score [17]: 0.0677
- composite z-score [18]: 0.0148
- composite z-score [19]: 0.467
- composite z-score [20]: -0.0828

Compound: O=C1O[C@@H](c2ccccc2)[C@@H](c2ccccc2)N2[C@@H](c3ccccc3OCCO)[C@]3(C(=O)Nc4ccc(C#CC5(O)CCCCCC5)cc43)[C@@H](C(=O)N3CCCCCCC3)[C@H]12
- composite z-score [1]: 4.04
- composite z-score [2]: 2.44
- composite z-score [3]: 1.08
- composite z-score [4]: 1.47
- composite z-score [5]: 1.89
- composite z-score [6]: 2.67
- composite z-score [7]: 1.4
- z-score [8]: -1.05 (inactive)
- composite z-score [9]: 3.81
- composite z-score [10]: 3.97
- composite z-score [11]: 1.53
- z-score [12]: 0.834 (inactive)
- z-score [13]: -0.51 (inactive)
- z-score [14]: 2.57 (inactive)
- composite z-score [15]: 5.07
- z-score [16]: 1.23 (inactive)
- composite z-score [17]: 1.95
- composite z-score [18]: 2.46
- composite z-score [19]: 1
- composite z-score [20]: 1.52

Compound: CCCN1C(=O)[C@@]2(c3ccc([N+](=O)[O-])cc3)CC(=O)N(C3CCCCC3)[C@@H]2c2ccc(CO)cc21
- composite z-score [1]: -0.439
- composite z-score [2]: -0.768
- composite z-score [3]: -0.0131
- composite z-score [4]: -0.201
- composite z-score [5]: -0.553
- composite z-score [6]: -0.154
- composite z-score [7]: 1.23
- z-score [8]: 0.693 (inactive)
- composite z-score [9]: -0.479
- composite z-score [10]: 0.137
- composite z-score [11]: 0.254
- z-score [12]: -0.383 (inactive)
- z-score [13]: 1.29 (inactive)
- z-score [14]: -0.117 (inactive)
- composite z-score [15]: -0.298
- z-score [16]: -0.0384 (inactive)
- composite z-score [17]: 0.198
- composite z-score [18]: 0.73
- composite z-score [19]: -0.327
- composite z-score [20]: 0.0785

Compound: O=C1NC(=O)C2C1C=CC(C(O)C1CCCCC1)N2Nc1ccccn1 (stereo not given)
- composite z-score [1]: -0.236
- composite z-score [2]: 0.0046
- composite z-score [3]: -0.0524
- composite z-score [4]: 0.235
- composite z-score [5]: 0.629
- composite z-score [6]: 1.37
- composite z-score [7]: 1.32
- z-score [8]: 1.64 (inactive)
- composite z-score [9]: 0.265
- composite z-score [10]: -0.374
- composite z-score [11]: 0.327
- z-score [12]: 0.459 (inactive)
- z-score [13]: 0.633 (inactive)
- z-score [14]: 0.117 (inactive)
- composite z-score [15]: 2.43
- z-score [16]: -1.5 (inactive)
- composite z-score [17]: 0.0078
- composite z-score [18]: -0.401
- composite z-score [19]: 0.492
- composite z-score [20]: -0.104
